Screening results deposited in PubChem by several laboratories.
HUVEC tox TNFa = HUVEC cytotoxicity counter-screen, TNF alpha stimulated. HUVEC TNFalpha-stimulated, Hoechst cell count, imaging. cell count reduction, % at 2 µM. 0.17% of 93,000 active. AID 848;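 active means cell count reduction exceeding the screen mean by over 5 SD, scaled to untreated wells per plate, cut at about 78% in these data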;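 further: cells counted after 24 h of TNF alpha exposure following the 1 h pretreatment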
E-sel TNF inh = TNF alpha driven E-selectin expression inhibition; HUVEC TNFa-induced E-selectin immunofluorescence, high content; inhibition, % at 2 µM; 0.71% of 120,000 active;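 active means inhibition above the batch mean plus 3 SD, and confirmed as a hit on visual image review, cut at about 43% in these data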;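 further: 0% = TNF-stimulated DMSO wells and 100% = unstimulated control wells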
Phagocytosis inh = macrophage phagocytosis inhibition; J774A.1 macrophage IgG-bead phagocytosis, imaging; 0.07% of 110,000 active; inhibition, % at 5 µM; AID 1029;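 active means inhibition above the mean of the plate negative controls plus 5 SD, cut at about 13% in these data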;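 further: phagocytic index as fraction of beads internalized from green versus red external bead signal; plate controls were DMSO negative control for no effect and cytochalasin-D positive control for full effect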
VCAM1 TNFa inh = reduces TNF alpha induced VCAM1 expression in HUVEC; 0.48% of 95,000 active; HUVEC TNFa-induced VCAM-1 immunofluorescence, high-content imaging; inhibition, % at 2 µM;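 active means inhibition above the batch mean plus 3 SD, with images confirmed as a hit by eye, cut at about 37% in these data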;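 further: 0% = TNF-stimulated DMSO wells and 100% = unstimulated control wells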
F-actin modifier = modifiers of cytoskeleton assembly. HUVEC TNFa F-actin phalloidin imaging, high content. inhibition, % at 2 µM. 0.18% of 91,000 active. AID 836;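 active means inhibition above the batch mean plus 3 SD and confirmed as a hit by visual image inspection, cut at about 30% in these data, passing the limit was not always enough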
SDO1 yeast rescue = compounds rescuing growth of sdo1-depleted yeast, bone marrow failure model. 0.21% of 140,000 active. S. cerevisiae sdo1-depleted JHY4D growth rescue, OD600 30 h; stronger effect = higher value; pdr5 snq2 efflux-pump mutant strain. z-score at 10 µM;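 active means z-score above 3 at both the 24 hr and the 30 hr optical density reads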;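 further: z-score against mean and SD of all compound wells on the same plate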
Active calls of the source: *; ? = inconclusive; . = no result given; [ ] = another dose, or the depositor's remark. An excerpt weighted towards active compounds, which were near 1.2% of everything screened.

SMILES	HUVEC tox TNFa	E-sel TNF inh	Phagocytosis inh	VCAM1 TNFa inh	F-actin modifier	SDO1 yeast rescue
COc1ccc(C2=CSC(/N=C/c3ccc(F)cc3)=NN2)cc1	-8.0	4.4	.	11.1	-26.1	0.13
C=CCN1C(=O)C(CC(=O)Nc2ccc(OCCC)cc2)N(CCCN2CCN(Cc3ccccc3)CC2)C1=S (centres undefined)	.	5.5	.	.	.	.
CCC(C)c1ccccc1OCCCCN1CCCC1 (centres undefined)	.	64.5*	.	.	.	-0.42
O=C(Nc1ccccc1)c1nnsc1S(=O)c1ccc(Cl)cc1 (centres undefined)	4.1	79.5*	0.6	43.1*	24.6	-1.98
Cc1cc(C)n2nc(/C(C#N)=C/c3ccccc3)c(C#N)c2n1	-26.8	-10.1	0.9	8.4	-7.3	-1.9
CCSc1nnc(NC(=O)c2cc(OC)c(OC)c(OC)c2)s1	.	0.4	.	.	.	.
O=C(COc1ccccc1-c1ccccc1)N/N=C/c1cccc2ccccc12	54.8	17.3	.	68.7*	-31.0	-0.63
CC(C)Oc1ccccc1/C=N/Nc1ccccc1[N+](=O)[O-]	.	.	-9.9	.	.	-0.79
O=C(COC(=O)c1cc(-c2cccs2)nn1-c1ccccc1)Nc1ccc(F)c([N+](=O)[O-])c1	.	.	-1.2	.	.	-0.64
CC(C)C(=O)Nc1ccc(-c2nc3ccccc3c(=O)o2)cc1	.	-13.5	.	.	.	.
Cc1ccc(-n2nnc3c(SCC(=O)N4CCN(c5ccccc5)CC4)ncnc32)cc1	-10.7	6.7	.	92.2*	2.9	.
O=c1cc(-c2ccc(F)cc2)oc2ccccc12	-30.6	44.1*	.	14.4	3.5	.
C[C@H]1CC[C@H]2C(=O)N3[C@H](c4ccccc4Br)[C@@H](C)CC[C@H]3C(=O)N2[C@@H]1c1ccccc1Br	.	.	.	.	.	-1.04
CSc1ccc(-c2cc(=O)c3ccccc3o2)cc1	-20.3	17.6	-0.8	24.1	-2.7	-1.17
COc1ccccc1C1/C(=C(/O)c2ccc(C)cc2)C(=O)C(=O)N1CCN1CCOCC1 (centres undefined)	.	69.5*	-7.4	.	.	1.79
COc1ccc(-n2nnnc2S(=O)(=O)Cc2ccc(C(=O)O)cc2)cc1	-17.8	17.6	.	23.6	13.6	0.66
CCN(CC)c1ccc(NC(=O)COC(=O)/C=C/c2nc3ccccc3s2)cc1	.	62.1*	-9.5	.	.	-0.63
O=C(C[n+]1cccc(/C=N/O)c1)N1CCCc2ccccc21	.	-0.5	.	.	.	.
Cc1ccc(CNC(=O)COC(=O)c2ccc(S(=O)(=O)N(C)C)cc2)cc1	.	20.8	.	.	.	.
COc1ccc(OC)c(N(CC(=O)NC2CC2)S(=O)(=O)c2ccc(C)cc2)c1	89.8*	10.5	1.6	-46.2	-0.7	-1.09
COC(=O)/C=C/S(=O)(=O)c1ccc(NC(C)=O)cc1	-26.0	92.3*	-0.7	1.3	-6.1	0.28
CCS(=O)(=O)N1CCN(c2ccc([N+](=O)[O-])c(N3CCOCC3)c2)CC1	.	96.9*	0.5	.	.	1.43
COc1ccc(S(=O)(=O)N2CCCC(C(=O)NC3CCCCC3)C2)cc1 (centres undefined)	.	-22.3	-1.3	.	6.4	-0.49
COC(=O)c1cccc(S(=O)(=O)N(Cc2ccco2)Cc2cc3ccc(OC)cc3[nH]c2=O)c1	61.4	.	-0.8	87.1*	-28.4	-0.11
ClCC1NCC(c2ccccc2Cl)c2c1[nH]c1ccccc21 (centres undefined)	.	-11.8	.	.	.	.
SMILES	HUVEC tox TNFa	E-sel TNF inh	Phagocytosis inh	VCAM1 TNFa inh	F-actin modifier	SDO1 yeast rescue
CC(C)CC(=O)n1sc(NC(=O)c2ccccc2)nc1=O	-28.8	100.0*	4.4	9.6	50.4	1.79
CCn1c(SCC(=O)N/N=C/c2c[nH]c3ccccc23)nnc1-c1ccc(C(C)(C)C)cc1	.	.	-3.3	.	.	1.84
CC(C)(C)OC(=O)NNC(=O)NC12CC3CC(CC(C3)C1)C2	.	66.2*	.	.	.	.
CCN(CC)S(=O)(=O)c1ccc(OC)c(NC(=S)Nc2ccc(C)c(C)c2)c1	.	.	-10.0	.	.	-0.66
COc1ccc(/C(O)=C2\C(=O)C(=O)N(CCN3CCOCC3)C2c2ccccc2OC)cc1 (centres undefined)	.	41.7	-8.6	.	.	1.53
O=C(CN(C(=O)CCC(=O)Nc1ccccn1)c1ccc2c(c1)OCO2)NCc1ccco1	-47.1	70.3*	-0.8	6.3	25.3	1.17
COc1ccc(C(=O)c2c(C(F)(F)F)oc3c2C(=O)c2ccccc2C3=O)cc1	29.9	-4.7	3.2	93.8*	-33.5	-2.34
COc1cc(-c2nnc(-c3ccccc3)o2)cc(OC)c1OC	-5.8	1.6	.	-15.1	-3.8	-0.23
COc1ccc(/C(O)=C2/C(=O)C(=O)N(Cc3cccnc3)C2c2ccncc2)cc1F (centres undefined)	36.7	70.0*	.	3.7	-10.6	0.21
COc1ccc(-c2nnc(SCC(=O)N3CCCC3)o2)cc1OC	.	4.0	.	.	.	.
Cc1ccccc1Cn1ccc(=NCc2ccccc2)cc1	.	.	-0.7	.	.	-0.63
Cn1c(SCc2ccc(Br)cc2)nnc1-c1ccncc1	-16.2	72.7*	-0.7	-0.6	1.3	-0.11
Cc1cc(C)cc(-n2cc[nH]c2=S)c1	.	.	-5.8	.	.	1.12
O=C(CCN1C(=O)C2C3C=CC(C3)C2C1=O)Nc1c(F)cccc1F (centres undefined)	93.8*	2.2	.	60.1	-46.3	0.38
CN(C)c1nc(N(C)C)n(Cc2c(Cl)cccc2Cl)n1	.	17.5	.	.	.	.
COc1ccc(-n2nnnc2S(=O)(=O)CC(=O)N2CCCCC2)cc1	-17.5	81.7*	0.9	?	6.3	-0.95
Cc1cc(Cl)ccc1OCC(=O)OCC(=O)Nc1ccc(F)c([N+](=O)[O-])c1	.	-1.4	-0.5	.	.	-0.92
Cc1cccc(NC(=O)c2ccc(NS(=O)(=O)c3c(C)noc3C)cc2)c1	-0.4	99.8*	-3.8	4.3	9.2	-0.45
O=C1/C(=C/c2cccs2)SC(=S)N1c1ccccc1	-8.6	56.4*	-1.0	-1.5	-1.7	0.31
O=C(COc1cccc(NC(=O)c2cccc([N+](=O)[O-])c2)c1)c1ccc(F)cc1	.	.	.	.	.	-1.05
CC1Cc2cc(/C(O)=C3/C(=O)C(=O)N(CCCn4ccnc4)C3c3ccncc3)ccc2O1 (centres undefined)	-10.9	58.3*	.	5.7	-27.1	0.38
Cc1ccc(S(=O)(=O)Cn2nnnc2C(C(C)C)N2CCN(c3nc4ccccc4s3)CC2)cc1 (centres undefined)	40.0	-0.2	.	50.5*	22.4	-1.06
CC(=O)c1cccc(NC(=O)C(=O)c2cn(CC(=O)N3CCCCC3)c3ccccc23)c1	.	0.7	.	.	.	.
COc1cc(Cl)c(C)cc1NC(=O)c1cc(S(=O)(=O)N(C)C)ccc1N1CCCC1	.	.	-4.7	.	.	0.15
COc1cccc(N2C(=O)N(c3ccccc3)C3CS(=O)(=O)CC32)c1 (centres undefined)	-7.4	10.3	-1.8	-6.8	45.5	-1.06
COc1ccc(/C=N/NC(=O)c2cccc(NC(C)=O)c2)c(C(=O)O)c1OC	.	-2.6	.	.	.	.
